Test results: PubChem BioAssay (NCI)
The panel holds about 79,000 compounds, 15% with a hit somewhere; the sample as a whole holds those more often. The source made the active and inactive calls. Cut-off read from the data, not from the text of the source: active = growth inhibition above about 70%; inactive = the rest.

Assay: NCI Yeast Anticancer Drug Screen. Data for the bub3 strain (AID 167)
Conditions: S. cerevisiae bub3 mutant strain, at 50.0 µM, stronger effect = higher value
How it was run: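 Inhibition values come from growth of compound-treated mutant yeast normalised to vehicle-treated controls.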

| SMILES | growth inhibition |
| --- | --- |
| CC(=N/NC(=S)NCCN1CCCC1)/C(C)=N\NC(=S)NCCN1CCCC1 | 12.7% (inactive) |
| CN(CCN(C)C(=O)CCn1cc(F)c(=O)[nH]c1=O)C(=O)CCn1cc(F)c(=O)[nH]c1=O | 3.05% (inactive) |
| COC(=O)c1ccccc1NC(=O)C(=O)NNC(=O)c1ccncc1 | -0.8% (inactive) |
| O=C(c1ccccc1)c1ccccc1O | 10.7% (inactive) |
| COC(=O)C1=C(O)c2cc(-c3ccccc3)c(-c3ccccc3)c(C#N)c2NC(=O)C1 | -4.25% (inactive) |
| COc1cc(/C=C/Cc2cc3c(cc2OCCO)OCO3)cc(OC)c1OC | -4.65% (inactive) |
| CCCCCCCc1ccc(N=Cc2ccc(OCCC)cc2)cc1 | 97.7% (active) |
| C/C(CC(=O)Nc1ccc(C)cc1C)=N/N=C(N)N | -17.7% (inactive) |
| CCN(CC)CCOC1(Cc2ccccn2)CCCCC1 | -0.4% (inactive) |
| COC(=O)c1ccc2c(c1)nnn2C(C)=O | 1.7% (inactive) |
| c1ccc2c(c1)cnc1cc3c(cc12)ncc1ccccc13 | -6.45% (inactive) |
| CCOC(=O)c1ccc(NC(=O)Nc2ccc(OC)c([N+](=O)[O-])c2)cc1 | 17.8% (inactive) |
| COc1cc(C2(C)SCCCS2)cc(OC)c1OC | 25.8% (inactive) |
| COc1ccccc1/C=C(\S)C(=O)O | -12.7% (inactive) |
| COC(=O)c1cc(C)c(C(=O)O)c(C)c1 | 3.9% (inactive) |
| O=C(NO)c1c(F)c(F)c(C(=O)NO)c(F)c1F | 9.65% (inactive) |
| CNn1c(-c2ccc(C)cc2)n[nH]c1=O | 18.7% (inactive) |
| CCc1ccc(-c2c(-c3ccccc3)c(-c3ccccc3)c(-c3ccccc3)c(-c3ccccc3)c2-c2ccccc2)cc1 | -6.3% (inactive) |
| CC(c1ccccc1)C1OCCO1 (stereo not given) | -28.2% (inactive) |
| Cc1cc(N(CCOS(C)(=O)=O)CCOS(C)(=O)=O)ccc1C=Nc1ccc(C(=O)O)c(O)c1 | 19.2% (inactive) |

| SMILES | growth inhibition |
| --- | --- |
| Nc1ncnc2c1ncn2C1OC(CSCc2ccc(Cl)cc2)C(O)C1O (stereo not given) | 58.7% (inactive) |
| C[S+](C)c1ccc(Cl)cc1 | 11.3% (inactive) |
| N=S(c1ccccc1)c1ccccc1[N+](=O)[O-] (stereo not given) | 4.35% (inactive) |
| CC(=O)Nc1ccc(S(=O)(=O)CCS(=O)(=O)c2ccc(NC(C)=O)cc2)cc1 | 3.65% (inactive) |
| CCCCCCCCCCCCCCCCOc1ccccn1 | -21.6% (inactive) |
| COc1ccc2ccc3c(OC(C)=O)ccc(CCN(C)C(C)=O)c3c2c1OC(C)=O | 2.25% (inactive) |
| COc1ccc2c(c1)C1(C)CCCC(C)(CO)C1CC2 (stereo not given) | 1.4% (inactive) |
| CSc1c2c(c(C)c3c1[nH]c1ccccc13)C=NCC2 | 14% (inactive) |
| Brc1cn2[n+](c1)[B-]n1cc(Br)c[n+]1[B-]2 | 6.65% (inactive) |
| COc1ccc(NC(=O)/C(Cc2nc3ccccc3[nH]c2=O)=N\O)c(OC)c1 | -4.85% (inactive) |
| O=C(NC1CCC(CC2CCCCC2)CC1)c1ccccc1 (stereo not given) | 10.8% (inactive) |
| CCCOc1nc(N)c2cnn(C3CCCCO3)c2n1 (stereo not given) | 14.2% (inactive) |
| C=CCc1ccc(OC(=O)Nc2cccc(OC)c2)c(OC)c1 | 53.9% (inactive) |
| CCCCCCC(=O)N1CC(C)OC(C)C1 (stereo not given) | -14.7% (inactive) |
| BrC1CC2CC1C1C2CC2OC21 (stereo not given) | 9.2% (inactive) |
| Cc1cc(NC(=O)C(=O)CC(=O)c2ccc(Cl)s2)no1 | -6.7% (inactive) |
| O=[N+]([O-])c1ccc(-c2ccc([N+](=O)[O-])cc2)cc1 | 22.6% (inactive) |
| COC(=O)c1ccccc1C1CN=NC12Cc1c(ccc3c1CCC3)C2=O (stereo not given) | 27.9% (inactive) |
| CNC(=O)CN(CC(=O)NC)C(=O)NC | -2.35% (inactive) |
| CN/C=C(/c1ccc(OC)cc1)C(O)c1ccc(OC)c(OC)c1 (stereo not given) | -10.8% (inactive) |

Assay: NCI Yeast Anticancer Drug Screen. Data for the mlh1 rad18 strain (AID 175)
Conditions: S. cerevisiae mlh1 rad18 strain growth inhibition; at 50.0 µM; stronger effect = higher value
How it was run: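 Steps: expose repair-defective yeast to compound; measure growth; express inhibition against vehicle-treated controls.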

| SMILES | growth inhibition |
| --- | --- |
| CC(=N/NC(=S)NCCN1CCCC1)/C(C)=N\NC(=S)NCCN1CCCC1 | 35.1% (inactive) |
| CN(CCN(C)C(=O)CCn1cc(F)c(=O)[nH]c1=O)C(=O)CCn1cc(F)c(=O)[nH]c1=O | 29.9% (inactive) |
| COC(=O)c1ccccc1NC(=O)C(=O)NNC(=O)c1ccncc1 | 22.1% (inactive) |
| O=C(c1ccccc1)c1ccccc1O | 2.9% (inactive) |
| COC(=O)C1=C(O)c2cc(-c3ccccc3)c(-c3ccccc3)c(C#N)c2NC(=O)C1 | 30.4% (inactive) |
| COc1cc(/C=C/Cc2cc3c(cc2OCCO)OCO3)cc(OC)c1OC | 19.6% (inactive) |
| CCCCCCCc1ccc(N=Cc2ccc(OCCC)cc2)cc1 | 99.2% (active) |
| C/C(CC(=O)Nc1ccc(C)cc1C)=N/N=C(N)N | -17.1% (inactive) |
| CCN(CC)CCOC1(Cc2ccccn2)CCCCC1 | -9.75% (inactive) |
| COC(=O)c1ccc2c(c1)nnn2C(C)=O | 4.65% (inactive) |
| c1ccc2c(c1)cnc1cc3c(cc12)ncc1ccccc13 | 28.8% (inactive) |
| CCOC(=O)c1ccc(NC(=O)Nc2ccc(OC)c([N+](=O)[O-])c2)cc1 | -5.2% (inactive) |
| COc1cc(C2(C)SCCCS2)cc(OC)c1OC | -15.3% (inactive) |
| COc1ccccc1/C=C(\S)C(=O)O | 8.45% (inactive) |
| COC(=O)c1cc(C)c(C(=O)O)c(C)c1 | 14.9% (inactive) |
| O=C(NO)c1c(F)c(F)c(C(=O)NO)c(F)c1F | 2.1% (inactive) |
| CNn1c(-c2ccc(C)cc2)n[nH]c1=O | 19.9% (inactive) |
| CCc1ccc(-c2c(-c3ccccc3)c(-c3ccccc3)c(-c3ccccc3)c(-c3ccccc3)c2-c2ccccc2)cc1 | 30.9% (inactive) |
| CC(c1ccccc1)C1OCCO1 (stereo not given) | 28.7% (inactive) |
| Cc1cc(N(CCOS(C)(=O)=O)CCOS(C)(=O)=O)ccc1C=Nc1ccc(C(=O)O)c(O)c1 | 88% (active) |

| SMILES | growth inhibition |
| --- | --- |
| Nc1ncnc2c1ncn2C1OC(CSCc2ccc(Cl)cc2)C(O)C1O (stereo not given) | 22.2% (inactive) |
| C[S+](C)c1ccc(Cl)cc1 | 8.25% (inactive) |
| N=S(c1ccccc1)c1ccccc1[N+](=O)[O-] (stereo not given) | -3.45% (inactive) |
| CC(=O)Nc1ccc(S(=O)(=O)CCS(=O)(=O)c2ccc(NC(C)=O)cc2)cc1 | -9.45% (inactive) |
| CCCCCCCCCCCCCCCCOc1ccccn1 | -6.9% (inactive) |
| COc1ccc2ccc3c(OC(C)=O)ccc(CCN(C)C(C)=O)c3c2c1OC(C)=O | 4.85% (inactive) |
| COc1ccc2c(c1)C1(C)CCCC(C)(CO)C1CC2 (stereo not given) | -10.8% (inactive) |
| CSc1c2c(c(C)c3c1[nH]c1ccccc13)C=NCC2 | 17.7% (inactive) |
| Brc1cn2[n+](c1)[B-]n1cc(Br)c[n+]1[B-]2 | 12% (inactive) |
| COc1ccc(NC(=O)/C(Cc2nc3ccccc3[nH]c2=O)=N\O)c(OC)c1 | -13.7% (inactive) |
| O=C(NC1CCC(CC2CCCCC2)CC1)c1ccccc1 (stereo not given) | 19.2% (inactive) |
| CCCOc1nc(N)c2cnn(C3CCCCO3)c2n1 (stereo not given) | -9.25% (inactive) |
| C=CCc1ccc(OC(=O)Nc2cccc(OC)c2)c(OC)c1 | 68.8% (inactive) |
| CCCCCCC(=O)N1CC(C)OC(C)C1 (stereo not given) | 4.8% (inactive) |
| BrC1CC2CC1C1C2CC2OC21 (stereo not given) | -48.2% (inactive) |
| Cc1cc(NC(=O)C(=O)CC(=O)c2ccc(Cl)s2)no1 | -2.6% (inactive) |
| O=[N+]([O-])c1ccc(-c2ccc([N+](=O)[O-])cc2)cc1 | -13.3% (inactive) |
| COC(=O)c1ccccc1C1CN=NC12Cc1c(ccc3c1CCC3)C2=O (stereo not given) | -0.85% (inactive) |
| CNC(=O)CN(CC(=O)NC)C(=O)NC | 1.55% (inactive) |
| CN/C=C(/c1ccc(OC)cc1)C(O)c1ccc(OC)c(OC)c1 (stereo not given) | -20.4% (inactive) |
